Where a name gives a salt, the structure may show the parent alone.
The molecules below were run on replication-induced senescent mouse newborn dermal fibroblasts (NBF) (assay: relative cell viability of senescent cells (fraction); higher = less killing of senescent cells). Conditions: 1 µM; 3 days.
Description: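 Replication-induced senescent newborn mouse skin fibroblasts (NBFs) in 24-well plates were treated with a Selleck FDA-approved drug library at 1 µM for 3 days.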

Point of comparison: C[C@@](Cc1ccc(O)c(O)c1)(NN)C(=O)O [Carbidopa], relative cell viability 1.05. Against it:
- Nc1nc(F)nc2c1ncn2[C@@H]1O[C@H](CO)[C@@H](O)[C@@H]1O [Fludarabine] — lower, 0.0671
- Cc1cc(Nc2cc(N3CCN(C)CC3)nc(Sc3ccc(NC(=O)C4CC4)cc3)n2)n[nH]1 [Tozasertib (VX-680, MK-0457)] — lower, 0.364
- Nc1nc(=O)n([C@@H]2CS[C@H](CO)O2)cc1F [Emtricitabine] — lower, 1.04
- Nc1ccc(S(=O)(=O)Nc2ncccn2)cc1 [Sulfadiazine] — higher, 1.11
- CCCCC[C@H](O)/C=C/[C@H]1[C@H](O)CC(=O)[C@@H]1CCCCCCC(=O)O [Alprostadil] — lower, 0.875
- CN(C)C/C=C/C(=O)Nc1cc2c(Nc3ccc(F)c(Cl)c3)ncnc2cc1O[C@H]1CCOC1 [Afatinib (BIBW2992)] — lower, 0.539
- N=C(N)NC(=O)c1nc(Cl)c(N)nc1N [Amiloride HCl] — lower, 0.768
- CN(C)[C@@H](CCOc1cccc2ccccc12)c1ccccc1 [Dapoxetine HCl] — higher, 1.08
- Clc1cccc(Cl)c1NC1=NCCN1 [Clonidine HCl] — lower, 1.04
- CN1C(C(=O)Nc2ccccn2)=C(O)c2ccccc2S1(=O)=O [Piroxicam] — lower, 0.562
- Nc1ccn([C@@H]2O[C@H](CO)[C@@H](O)C2(F)F)c(=O)n1 [Gemcitabine] — lower, 0.11
- Cc1cnc(NC(=O)C2=C(O)c3ccccc3S(=O)(=O)N2C)s1 [Meloxicam] — higher, 1.17
- Clc1ccc2nsnc2c1NC1=NCCN1 [Tizanidine HCl] — lower, 0.994
- Cc1cn[nH]c1 [Fomepizole] — higher, 1.07
- CCN(CC)CC#CCOC(=O)C(O)(c1ccccc1)C1CCCCC1 (stereo not given) [Oxybutynin] — lower, 0.938
- CC[C@H]1OC(=O)[C@H](C)[C@@H](O[C@H]2C[C@@](C)(OC)[C@@H](O)[C@H](C)O2)[C@H](C)[C@@H](O[C@@H]2O[C@H](C)C[C@H](N(C)C)[C@H]2O)[C@](C)(O)C[C@@H](C)C(=O)[C@H](C)[C@@H](O)[C@]1(C)O [Erythromycin] — lower, 0.796
- COC(=O)N[C@H](C(=O)N1CCC[C@H]1c1ncc(-c2ccc(-c3ccc(-c4cnc([C@@H]5CCCN5C(=O)[C@@H](NC(=O)OC)C(C)C)[nH]4)cc3)cc2)[nH]1)C(C)C — lower, 0.545
- COc1cc2nc(N(C)CCCNC(=O)C3CCCO3)nc(N)c2cc1OC (stereo not given) [Alfuzosin HCl] — lower, 0.96
- CCCc1nc2c(C)cc(-c3nc4ccccc4n3C)cc2n1Cc1ccc(-c2ccccc2C(=O)O)cc1 [Telmisartan] — higher, 1.15
- CCCCC(=O)N(Cc1ccc(-c2ccccc2-c2nnn[nH]2)cc1)[C@H](C(=O)O)C(C)C [Valsartan] — lower, 0.897
- CC(C(=O)O)c1ccc(-c2ccccc2)c(F)c1 (stereo not given) [Flurbiprofen] — lower, 1.04
- CCN(CCO)CCCOc1ccc2c(Nc3cc(CC(=O)Nc4cccc(F)c4)[nH]n3)ncnc2c1 [Barasertib (AZD1152-HQPA)] — lower, 1
- CCCc1nn(C)c2c(=O)[nH]c(-c3cc(S(=O)(=O)N4CCN(C)CC4)ccc3OCC)nc12 [Sildenafil Citrate] — lower, 0.891
- Oc1ncnc2[nH]ncc12 [Allopurinol] — lower, 0.796
- Nc1nc(=O)[nH]cc1F [Flucytosine] — lower, 0.996
- COc1ccc2[nH]c([S@@+]([O-])Cc3ncc(C)c(OC)c3C)nc2c1 [NEXIUM (esomeprazole magnesium)] — higher, 1.07
- COc1ccc(/C=C/C(=O)Nc2ccccc2C(=O)O)cc1OC [Tranilast] — lower, 1
- Nc1ccc(O)c(C(=O)O)c1 [Mesalamine] — lower, 0.351
- C[C@H]1C[C@H]2[C@@H]3CCC4=CC(=O)C=C[C@]4(C)[C@H]3C(=O)C[C@]2(C)[C@@]1(O)C(=O)CO [Meprednisone] — higher, 1.09
